In the library only some 4.1% were active in any assay of this set; here they are far more common.
DAX1 inh-1 – DAX1 (NR0B1) inhibition, primary screen; HEK293T StAR-luciferase reporter, SF-1/DAX-1 repression relief; inhibition, % at 6.8 µM; 370,000 tested, 1.1% active; AID 652010;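 active = inhibition above the mean over all tested compounds plus 3 SD, cut at about 3.6% in these data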;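 note: 0% = DAX-1 cells with DMSO and 100% = cells lacking DAX-1 with DMSO; higher inhibition means more luminescence from relief of DAX-1 repression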
hcDAF12 agonist – H. contortus DAF-12 activation, primary screen | 370,000 tested, 1.4% active | AID 652067 | HEK293 hcDAF-12 lit1-tk-luc reporter, luminescence; 0% DMSO, 100% Δ7-dafachronic acid | activation, % at 6.8 µM;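 active = activation above the mean of all tested compounds plus 3 SD, cut at about 5.5% in these data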;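 note: 100% = response to 3 µM Δ7-dafachronic acid high control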
hgDAF12 agonist – activates the H. glycines DAF-12 receptor ligand-binding domain; 370,000 tested, 1.8% active; HEK293 GAL4-hgDAF12 UAS-luciferase reporter, agonist luminescence; normalized to butyrate control; activation, % at 6.8 µM;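 active = activation above a cutoff set at the mean of all screened compounds plus 3 SD, cut at about 10% in these data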;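 note: 0% = DMSO wells and 100% = sodium butyrate wells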
ssDAF-12 act – activators of S. stercoralis DAF-12 nuclear receptor. HEK293 ssDAF-12/GRIP1 lit1-tk-luc reporter, luminescence; % of 3 µM dafachronic acid response. activation, % at 6.8 µM. 370,000 tested, 1% active;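 active = activation above the mean over all tested compounds plus 3 SD, cut at about 0.9% in these data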;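 note: 0% = DMSO-only wells and 100% = 3 µM delta7-dafachronic acid wells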
DAX1 inh-2 – inhibitors of human orphan nuclear receptor DAX1 (NR0B1); HEK293 Gal4-DAX1 luciferase reporter, luminescence; P51843; 340,000 tested, 0.99% active; inhibition, % at 6.75 µM;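 active = inhibition above the mean over all tested compounds plus 3 SD, cut at about 4.2% in these data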;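 note: 0% = DAX1-transfected cells with DMSO and 100% = empty-vector control cells with DMSO; inhibition shows as a rise in luminescence from relieved DAX1 repression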
Target sequence (P51843 207-470 limits assumed): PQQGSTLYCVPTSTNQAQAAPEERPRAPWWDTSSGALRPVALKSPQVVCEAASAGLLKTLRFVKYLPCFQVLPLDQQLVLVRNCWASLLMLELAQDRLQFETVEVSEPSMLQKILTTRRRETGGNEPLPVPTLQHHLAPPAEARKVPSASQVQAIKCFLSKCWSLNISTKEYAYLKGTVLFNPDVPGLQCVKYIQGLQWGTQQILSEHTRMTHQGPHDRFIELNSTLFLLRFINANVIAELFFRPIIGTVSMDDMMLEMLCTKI
Numbers without * were called inactive; x = no result given.

SMILES | DAX1 inh-1 | hcDAF12 agonist | hgDAF12 agonist | ssDAF-12 act | DAX1 inh-2
CC(=O)C1=C(C)NC(SCC(=O)c2ccc(Cl)cc2)=C(C#N)C1CC(C)C (stereo unspecified) | 0.6 | -1.9 | -0.1 | -1.2 | 0.0
O=C(O)CCC(=O)N1N=C(c2ccccc2)CC1c1ccc2c(c1)OCO2 (stereo unspecified) | 0.2 | 5.7* | 9.1 | 0.6 | 1.5
Clc1ccc2nc(-c3cccc(Br)c3)c(Cc3ccccc3)n2c1 | 2.3 | 1.6 | 5.5 | -0.2 | x
O=C(NCC(c1ccccc1)c1ccccc1)[C@H](Cc1c[nH]c2ccccc12)NC1(C(=O)NC2CCCCC2)CCCC1 | x | 1.3 | -1.1 | -2.3 | x
O=C(CCNC(=O)c1ccco1)Nc1nc(-c2ccccc2)cs1 | -0.2 | 6.4* | 8.7 | 1.0* | x
NC(=O)c1cc2ccc(O)cc2oc1=Nc1ccccc1 | 3.5 | 3.9 | 11.9* | -0.1 | -0.5
COc1ccc(C(=O)Nc2cc(OC)nc(OC)n2)cc1 | 2.5 | 3.5 | 11.9* | 0.0 | 0.8
COc1ccc(OCc2nc(N)nc(Nc3ccccc3)n2)cc1 | 0.0 | -1.9 | 2.2 | -0.3 | 0.1
O=C(CSc1nncs1)NC(=O)Nc1ccc2c(c1)OCCO2 | 1.8 | 2.0 | 11.8* | -0.7 | 2.9
CCOc1ccc(C2CC=C(C(=O)O)CN2S(=O)(=O)c2ccc(C)cc2)cc1 (stereo unspecified) | 0.4 | 0.0 | 1.3 | -1.2 | x
CC(C)CNc1ccc2c(c1)OC[C@H](C)NS2(=O)=O | 0.4 | -1.0 | -2.7 | -0.5 | x
COc1ccc(-n2c(O)c(C=NCc3ccccn3)c3ccccc3c2=O)c(OC)c1 | -0.3 | 6.1* | -0.5 | -0.8 | 0.8
O=C(CCc1ccccc1)N[C@H]1[C@H](OC(=O)c2cccnc2)CCC[C@@]12C(=O)N(Cc1ccccc1)c1ccccc12 | -0.5 | -1.6 | -0.4 | -1.7 | x
CCC(=O)N1C(C(=O)N2CCCC2)CSC1c1ccc(OC)cc1 (stereo unspecified) | -0.4 | -1.0 | 0.8 | -1.1 | 4.3*
CC1(C)CC(=O)C=C(c2ccccc2-c2cccc(C(N)=O)c2)C1=O | -0.7 | 1.5 | -3.5 | -0.6 | x
O=C(NCCc1ccccc1)c1ccc2nccnc2c1 | 4.2* | 4.6 | 10.7* | -0.4 | -1.4
OCC1(CCOc2ccccc2)CCN(Cc2ccc3c(c2)OCCO3)CC1 | 0.7 | 1.2 | -1.9 | -1.9 | 4.8*
Cc1ccc(C)c(NC(=O)c2cnn3ccccc23)c1 | -1.4 | -0.8 | 2.9 | -1.6 | -0.3
CN(C(=O)c1cc(-c2ccccc2)on1)C1CCCCC1 | 2.8 | 2.2 | 11.4* | 0.0 | 3.3
CC(C)C[C@@H](CN1CCCC1CN1C(=S)NC[C@@H]1Cc1ccc(O)cc1)N1C[C@H](Cc2ccccc2)N(CC2CCCCCC2)C1=S (stereo partly specified) | 2.1 | 3.5 | 3.4 | -0.2 | -1.2
COc1cc(NC(=O)C2CCCN(S(=O)(=O)c3cc(OC)ccc3OC)C2)cc(OC)c1 (stereo unspecified) | -0.4 | -3.1 | -0.8 | -1.4 | x
CC1Oc2ccccc2N(CC(=O)Nc2ccc3c(c2)OCO3)C1=O (stereo unspecified) | -0.8 | -0.1 | -0.9 | -1.3 | -0.7
N#Cc1ccc(OCCCN2CCC(C(O)(C3=CCCC3)c3ccccc3)CC2)cc1 (stereo unspecified) | -0.6 | -0.2 | 2.6 | -1.1 | x
C[C@H]1[C@@H](O)CC[C@@]23CCCN2C(=O)CCC[C@@H]13 | x | 0.0 | -1.1 | -1.4 | x
O=C(NCc1ccco1)c1ccc(-c2ccccc2Cl)o1 | 0.7 | 2.3 | 5.4 | -1.1 | 7.0*
SMILES | DAX1 inh-1 | hcDAF12 agonist | hgDAF12 agonist | ssDAF-12 act | DAX1 inh-2
COC(=O)[C@]12C[C@H](CC(=O)NCCCN3CCCC3=O)C(=O)N(CCc3ccc(OC)c(OC)c3)C1=C[C@H](C(C)C)O[C@@H]2C1CC1 | -0.1 | -2.8 | -1.2 | -1.1 | x
O=C(/C=C/c1ccccc1)Nc1ccc(N2CCCCC2)cc1 | 1.7 | 0.7 | 12.6* | -0.1 | 0.3
CCCC(=O)OC12CCCN(C1)/C(=C/c1ccc(OC)cc1)C2 (stereo unspecified) | 1.7 | -0.1 | -3.3 | -0.5 | x
Cc1ccc(-c2nc3ncccn3c2NC(=O)c2ccc(F)cc2)cc1 | -1.0 | -1.4 | 1.5 | -1.4 | x
CCOc1ccc(NC(=O)C(Cc2ccccc2)N2C(=O)c3cccc4cccc(c34)C2=O)cc1 (stereo unspecified) | -0.3 | 6.0* | -1.9 | 0.8 | x
Cc1cccn2c(=O)c(C(=O)NC3CCCCC3)c(O)nc12 | -0.2 | -1.0 | 0.1 | -1.2 | 0.4
COc1ccc(NC(=O)c2ccccc2C)cc1 | 1.6 | 2.1 | 6.1 | -0.3 | 6.3*
C[C@H](CO)N1C[C@H](C)[C@@H](CN(C)S(=O)(=O)c2ccccc2)Oc2ccc(NC(=O)NC3CCCCC3)cc2C1=O | 4.2* | 0.4 | -0.1 | -0.4 | -0.8
COC(=O)c1cc(S(=O)(=O)N2CCN(c3ccccc3Cl)CC2)cn1C | -1.6 | -2.1 | -0.1 | -0.8 | x
CC(=O)N1C[C@H]2CON(C)[C@H]2C[C@H]1c1ccccc1-c1ccccc1 | -0.1 | 0.1 | -2.7 | -0.8 | x
COc1ccc(CC(=O)OCC(=O)Nc2ccc(C(=O)Nc3ccc(OC)cc3)cc2)cc1 | 0.2 | -1.9 | -1.0 | -1.5 | 4.2*
CCOC(=O)Cc1cc(=O)n2[nH]c(-c3ccccc3)cc2n1 | x | x | x | x | 0.2
COc1cccc(-n2nnc3c(=O)n(CC(=O)N4CCC(Cc5ccccc5)CC4)cnc32)c1 | -1.2 | 5.1 | 6.0 | 1.2* | -0.9
S=C(Nc1ccccc1)Nc1cccc(Cl)c1Cl | -0.6 | 2.1 | 2.4 | -0.8 | 6.1*
NS(=O)(=O)c1ccc(CCNC(=S)NC2CCCC2)cc1 | -0.1 | 4.6 | 4.1 | -0.3 | 1.4
CC(=NNc1nc2ccccc2o1)c1ncccn1 | -5.4 | 0.1 | -2.7 | -0.8 | -5.1
O=C1N=c2ccccc2=C1c1sc(=S)n(NC(=O)c2cccc(O)c2)c1O | 0.5 | 2.8 | -1.7 | 0.3 | 1.5
CCOc1ccccc1-c1nnc(SCC(=O)NC2CC2)n1CC | -0.8 | 4.5 | 2.7 | 1.1* | -0.1
Cc1ccc(NC(=O)c2cc(N3C(=O)C=CC3=O)ccc2Cl)cc1C | 0.2 | 1.2 | 10.7* | 0.3 | -0.7
Cc1noc(C)c1-c1ccc(C(=O)NCc2ccco2)c2occc12 | 1.9 | -0.4 | -1.2 | -0.1 | x
Nc1ccc2c(c1Cl)C(=O)c1ccc(N)c(Cl)c1C2=O | 0.4 | 2.5 | 3.3 | 1.1* | 2.3
CCCn1c(/N=C/c2ccccc2O)nc2ccccc21 | -0.5 | -1.9 | 0.3 | -0.8 | 1.3
CN[C@H]1C[C@@H](c2ccccc2Br)N(C(C)=O)C[C@H]1CO | 0.9 | -1.2 | -2.3 | -1.1 | x
CCCC/C(O)=C1\C(=O)CC(C)(C)CC1=Nc1ccc(N)cc1 | 0.8 | 0.1 | 3.4 | -1.1 | 6.0*
Oc1c(C=Nc2ccc(Cl)cn2)sc2ccccc12 | 0.2 | 3.2 | 8.3 | -0.8 | 0.8
Cc1cccc(C)c1NC(=O)C(c1ccncc1)n1c(=O)c(-c2ccco2)nc2ccccc21 (stereo unspecified) | 1.9 | 5.0 | 4.9 | 2.1* | x
O=C(NC1CCCCN(Cc2cccc(Cl)c2)C1=O)c1cccc(F)c1 (stereo unspecified) | 0.1 | -2.7 | -2.4 | -1.6 | x
COc1ccc(OCCN(C)Cc2c(O)ccc3ccccc23)cc1 | 0.2 | 6.0* | -1.0 | 0.4 | -1.2
COc1ccc(/C=N/NC(=O)c2[nH]ncc2Br)c(OC)c1 | 1.3 | 1.1 | 11.2* | -0.4 | 2.4

Assay outcomes (PubChem)
